This is part of a sample that, as a whole, favours compounds with a hit. Of some 79,000 tested, about 15% had one in any assay. A number with no mark means an inactive call. The source made the active and inactive calls. No stated cut-off is given here; in the data, active means growth inhibition above about 70%; inactive means the rest.
Columns and labels:
[1] = NCI Yeast Anticancer Drug Screen. Data for the rad50 strain (AID 155);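 further: 0% = growth of vehicle-only cultures of the same strain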; details: S. cerevisiae rad50 strain growth inhibition, stronger effect = higher value
Procedure, shortened: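 Cells are treated with compound, grown, and their growth is then scored against vehicle-only cultures of the same repair-deficient yeast strain.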

[2] = NCI Yeast Anticancer Drug Screen. Data for the mec2-1 strain (AID 157); details: S. cerevisiae mec2-1 strain, stronger effect = higher value
Procedure, shortened: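 Vehicle-treated cultures served as reference for growth inhibition of compound-exposed mec2-1 yeast.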

[3] = NCI Yeast Anticancer Drug Screen. Data for the sgs1 mgt1 strain (AID 161);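 further: 0% = growth of cultures given vehicle only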; details: S. cerevisiae sgs1 mgt1 strain, stronger effect = higher value
Procedure, shortened: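 Read-out: growth inhibition vs vehicle controls. Cells: mutant yeast strain deficient in DNA damage repair.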

[4] = NCI Yeast Anticancer Drug Screen. Data for the cln2 rad14 strain (AID 165);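 further: 0% = growth equal to vehicle treated cultures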; details: S. cerevisiae cln2 rad14 strain, stronger effect = higher value
Procedure, shortened: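 Each compound was tested on cln2 rad14 yeast. Inhibition of growth was calculated against vehicle-exposed controls.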

[5] = NCI Yeast Anticancer Drug Screen. Data for the bub3 strain (AID 167); details: S. cerevisiae bub3 mutant strain, stronger effect = higher value
Procedure, shortened: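 Part of a panel of yeast mutants defective in DNA damage repair or cell cycle regulation. Each strain is grown with compound, and inhibition is calculated relative to solvent-treated cultures.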

[6] = NCI Yeast Anticancer Drug Screen. Data for the mlh1 rad18 strain (AID 175); details: S. cerevisiae mlh1 rad18 strain growth inhibition, stronger effect = higher value
Procedure, shortened: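 Vehicle-treated cultures served as the reference for growth inhibition in a yeast strain carrying DNA damage repair alterations exposed to each compound.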

[7] = at 5.0 µM (retest, dose inferred, filed as 0.5)
[8] = at 50.0 µM (retest, dose inferred, filed as 5.0)

O=[As](O)(O)CCc1ccccc1
growth inhibition [1, 7]: -148%
growth inhibition [1, 8]: -168%
growth inhibition ([1]; at 50.0 µM): 2.3%
growth inhibition [2, 7]: -50%
growth inhibition [2, 8]: -54%
growth inhibition ([2]; at 50.0 µM): 3.75%
growth inhibition [3, 7]: -67%
growth inhibition [3, 8]: -56%
growth inhibition ([3]; at 50.0 µM): 8.35%
growth inhibition [4, 7]: -58%
growth inhibition [4, 8]: -65%
growth inhibition ([4]; at 50.0 µM): 17.4%
growth inhibition [5, 7]: -67%
growth inhibition [5, 8]: -78%
growth inhibition ([5]; at 50.0 µM): -5.95%
growth inhibition [6, 7]: -146%
growth inhibition [6, 8]: -115%
growth inhibition ([6]; at 50.0 µM): 5.7%

N#CC(C#N)=NNc1cccc(Cl)c1Cl
growth inhibition [1, 7]: 43%
growth inhibition [1, 8]: 73% (active)
growth inhibition ([1]; at 50.0 µM): 90.8% (active)
growth inhibition [2, 7]: 48%
growth inhibition [2, 8]: 75% (active)
growth inhibition ([2]; at 50.0 µM): 92.7% (active)
growth inhibition [3, 7]: 31%
growth inhibition [3, 8]: 100% (active)
growth inhibition ([3]; at 50.0 µM): 93.2% (active)
growth inhibition [4, 7]: 71% (active)
growth inhibition [4, 8]: 100% (active)
growth inhibition ([4]; at 50.0 µM): 90.7% (active)
growth inhibition [5, 7]: 25%
growth inhibition [5, 8]: 100% (active)
growth inhibition ([5]; at 50.0 µM): 91.8% (active)
growth inhibition [6, 7]: 41%
growth inhibition [6, 8]: 66%
growth inhibition ([6]; at 50.0 µM): 90.2% (active)

O=C1C=CC(=O)C(Br)C1Br (stereo not given)
growth inhibition [1, 7]: -20%
growth inhibition [1, 8]: 34%
growth inhibition ([1]; at 50.0 µM): 26.1%
growth inhibition [2, 7]: -8%
growth inhibition [2, 8]: 57%
growth inhibition ([2]; at 50.0 µM): 35.3%
growth inhibition [3, 7]: -7%
growth inhibition [3, 8]: 66%
growth inhibition ([3]; at 50.0 µM): 46.3%
growth inhibition [4, 7]: 2%
growth inhibition [4, 8]: 10%
growth inhibition ([4]; at 50.0 µM): 19.1%
growth inhibition [5, 7]: -1%
growth inhibition [5, 8]: 52%
growth inhibition ([5]; at 50.0 µM): 71.2% (active)
growth inhibition [6, 7]: 35%
growth inhibition [6, 8]: 57%
growth inhibition ([6]; at 50.0 µM): 66.2%

CCOP(=O)(N=Nc1cccnc1)OCC
growth inhibition [1, 7]: -2%
growth inhibition [1, 8]: -17%
growth inhibition ([1]; at 50.0 µM): 14%
growth inhibition [2, 7]: 2%
growth inhibition [2, 8]: -10%
growth inhibition ([2]; at 50.0 µM): 6.35%
growth inhibition [3, 7]: -1%
growth inhibition [3, 8]: -11%
growth inhibition ([3]; at 50.0 µM): 5.05%
growth inhibition [4, 7]: 1%
growth inhibition [4, 8]: -17%
growth inhibition ([4]; at 50.0 µM): 59.8%
growth inhibition [5, 7]: 1%
growth inhibition [5, 8]: -3%
growth inhibition ([5]; at 50.0 µM): 20.1%
growth inhibition [6, 7]: 2%
growth inhibition [6, 8]: -17%
growth inhibition ([6]; at 50.0 µM): 39.1%

CCC[CH2][Sn]1([CH2]CCC)[O]C(=O)CN=Cc2ccccc2[O]1
growth inhibition [1, 7]: 88% (active)
growth inhibition [1, 8]: 88% (active)
growth inhibition ([1]; at 50.0 µM): 88.5% (active)
growth inhibition [2, 7]: 92% (active)
growth inhibition [2, 8]: 92% (active)
growth inhibition ([2]; at 50.0 µM): 92% (active)
growth inhibition [3, 7]: 85% (active)
growth inhibition [3, 8]: 85% (active)
growth inhibition ([3]; at 50.0 µM): 90% (active)
growth inhibition [4, 7]: 91% (active)
growth inhibition [4, 8]: 91% (active)
growth inhibition ([4]; at 50.0 µM): 90.8% (active)
growth inhibition [5, 7]: 90% (active)
growth inhibition [5, 8]: 90% (active)
growth inhibition ([5]; at 50.0 µM): 89.9% (active)
growth inhibition [6, 7]: 90% (active)
growth inhibition [6, 8]: 90% (active)
growth inhibition ([6]; at 50.0 µM): 89.5% (active)

CC(c1ccccc1)N1O[C@]12CC[C@@]1(C)C(CCCC13OCCO3)C2 (stereo not given in full)
growth inhibition [1, 7]: 88% (active)
growth inhibition [1, 8]: 97% (active)
growth inhibition ([1]; at 50.0 µM): 92% (active)
growth inhibition [2, 7]: 97% (active)
growth inhibition [2, 8]: 99% (active)
growth inhibition ([2]; at 50.0 µM): 94% (active)
growth inhibition [3, 7]: 36%
growth inhibition [3, 8]: 97% (active)
growth inhibition ([3]; at 50.0 µM): 92.2% (active)
growth inhibition [4, 7]: 95% (active)
growth inhibition [4, 8]: 98% (active)
growth inhibition ([4]; at 50.0 µM): 91.2% (active)
growth inhibition [5, 7]: 94% (active)
growth inhibition [5, 8]: 98% (active)
growth inhibition ([5]; at 50.0 µM): 91% (active)
growth inhibition [6, 7]: 93% (active)
growth inhibition [6, 8]: 97% (active)
growth inhibition ([6]; at 50.0 µM): 91.5% (active)

O=C1C(Cl)=C(Cl)C(=O)c2ccccc21
growth inhibition [1, 7]: 99% (active)
growth inhibition [1, 8]: 96% (active)
growth inhibition ([1]; at 50.0 µM): 97.8% (active)
growth inhibition [2, 7]: 55%
growth inhibition [2, 8]: 98% (active)
growth inhibition ([2]; at 50.0 µM): 97% (active)
growth inhibition [3, 7]: 99% (active)
growth inhibition [3, 8]: 97% (active)
growth inhibition ([3]; at 50.0 µM): 98.2% (active)
growth inhibition [4, 7]: 99% (active)
growth inhibition [4, 8]: 95% (active)
growth inhibition ([4]; at 50.0 µM): 96.6% (active)
growth inhibition [5, 7]: 98% (active)
growth inhibition [5, 8]: 96% (active)
growth inhibition ([5]; at 50.0 µM): 97.5% (active)
growth inhibition [6, 7]: 99% (active)
growth inhibition [6, 8]: 96% (active)
growth inhibition ([6]; at 50.0 µM): 98% (active)

CC(=O)CC(=O)Nc1c(C)[c]([Hg][O]C(C)=O)c(C)[c]([Hg][O]C(C)=O)[c]1[Hg][O]C(C)=O
growth inhibition [1, 7]: 60%
growth inhibition [1, 8]: 93% (active)
growth inhibition ([1]; at 50.0 µM): 90.8% (active)
growth inhibition [2, 7]: 99% (active)
growth inhibition [2, 8]: 94% (active)
growth inhibition ([2]; at 50.0 µM): 92.6% (active)
growth inhibition [3, 7]: 57%
growth inhibition [3, 8]: 94% (active)
growth inhibition ([3]; at 50.0 µM): 92.8% (active)
growth inhibition [4, 7]: 33%
growth inhibition [4, 8]: 93% (active)
growth inhibition ([4]; at 50.0 µM): 88% (active)
growth inhibition [5, 7]: 99% (active)
growth inhibition [5, 8]: 94% (active)
growth inhibition ([5]; at 50.0 µM): 92.2% (active)
growth inhibition [6, 7]: 85% (active)
growth inhibition [6, 8]: 93% (active)
growth inhibition ([6]; at 50.0 µM): 90% (active)

COC(=O)[C@]1(C)CCC[C@]2(C)[C@H]3CC4OO[C@@]3(CC[C@H]21)[C@H]1O[C@@]41C(C)C
growth inhibition [1, 7]: 98% (active)
growth inhibition [1, 8]: 99% (active)
growth inhibition ([1]; at 50.0 µM): 92.5% (active)
growth inhibition [2, 7]: 99% (active)
growth inhibition [2, 8]: 99% (active)
growth inhibition ([2]; at 50.0 µM): 93.4% (active)
growth inhibition [3, 7]: 99% (active)
growth inhibition [3, 8]: 100% (active)
growth inhibition ([3]; at 50.0 µM): 93.7% (active)
growth inhibition [4, 7]: 92% (active)
growth inhibition [4, 8]: 99% (active)
growth inhibition ([4]; at 50.0 µM): 92.2% (active)
growth inhibition [5, 7]: 98% (active)
growth inhibition [5, 8]: 99% (active)
growth inhibition ([5]; at 50.0 µM): 91.8% (active)
growth inhibition [6, 7]: 98% (active)
growth inhibition [6, 8]: 99% (active)
growth inhibition ([6]; at 50.0 µM): 92.3% (active)

C[CH2][Sn]([CH2]C)[O][Sn]([Cl])([CH2]C)[CH2]C
growth inhibition [1, 7]: 51%
growth inhibition [1, 8]: 96% (active)
growth inhibition ([1]; at 50.0 µM): 87.9% (active)
growth inhibition [2, 7]: 35%
growth inhibition [2, 8]: 97% (active)
growth inhibition ([2]; at 50.0 µM): 88.3% (active)
growth inhibition [3, 7]: 37%
growth inhibition [3, 8]: 97% (active)
growth inhibition ([3]; at 50.0 µM): 87.5% (active)
growth inhibition [4, 7]: 19%
growth inhibition [4, 8]: 91% (active)
growth inhibition ([4]; at 50.0 µM): 84% (active)
growth inhibition [5, 7]: 39%
growth inhibition [5, 8]: 96% (active)
growth inhibition ([5]; at 50.0 µM): 83.3% (active)
growth inhibition [6, 7]: 75% (active)
growth inhibition [6, 8]: 97% (active)
growth inhibition ([6]; at 50.0 µM): 86.7% (active)

From PubChem BioAssay (NCI)
